Experimental data reported in PubChem BioAssay (EPA / NIEHS).
Results filed as inconclusive are left out. A structure can be active in one record and inactive in another. The source made the active and inactive calls. How the source made its calls, unless noted: active means hit-call score of the fitted dose curve at least 0.9, where 1 is the maximum; inconclusive means response in the unintended direction; inactive means score below 0.9.

How the values were obtained:
[1] = CEETOX_H295R_MTT_cell_viability: Viability Assessment in the CeeTox HT-H295R MTT Assay (AID 2283718; active means hit-call score of the fitted dose curve at least 0.9, where 1 is the maximum; inactive means score below 0.9)
How it was run: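 H295R cells prestimulated 48 h with 10 uM forskolin, then exposed 48 h to test chemical (0.1% DMSO final). Viability by MTT (0.5 mg/ml, 4 h, 37 C), absorbance 570/650 nm; percent change versus DMSO, bidirectional fit.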

[2] = Tanguay_ZF_120hpf_ActivityScore_legacy: (Legacy) Oregon State University Tanguay Lab 120 Hour Post-fertilization zebrafish Assay Score for Activity (AID 2283742);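 on AC50: dechorionated Tropical 5D wild-type zebrafish embryos held singly per well; static exposure from 6 hpf until 120 hpf at 28 °C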
How it was run: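 In this whole-embryo screen, dechorionated zebrafish were exposed from 6 hpf until 120 hpf at 28C under a 0.64% DMSO vehicle. Developmental malformations and death were recorded by brightfield microscopy as binary endpoints.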

[3] = target: Luciferin 4-monooxygenase (Photinus pyralis) (UniProt P08659); test: CCTE_Simmons_QuantiLum_inhib_2: CCTE's Firefly Luciferase Inhibition Assay, Simmons Lab (AID 2283767)
Luciferin 4-monooxygenase (Photinus pyralis), sequence (P08659 whole entry, looked up): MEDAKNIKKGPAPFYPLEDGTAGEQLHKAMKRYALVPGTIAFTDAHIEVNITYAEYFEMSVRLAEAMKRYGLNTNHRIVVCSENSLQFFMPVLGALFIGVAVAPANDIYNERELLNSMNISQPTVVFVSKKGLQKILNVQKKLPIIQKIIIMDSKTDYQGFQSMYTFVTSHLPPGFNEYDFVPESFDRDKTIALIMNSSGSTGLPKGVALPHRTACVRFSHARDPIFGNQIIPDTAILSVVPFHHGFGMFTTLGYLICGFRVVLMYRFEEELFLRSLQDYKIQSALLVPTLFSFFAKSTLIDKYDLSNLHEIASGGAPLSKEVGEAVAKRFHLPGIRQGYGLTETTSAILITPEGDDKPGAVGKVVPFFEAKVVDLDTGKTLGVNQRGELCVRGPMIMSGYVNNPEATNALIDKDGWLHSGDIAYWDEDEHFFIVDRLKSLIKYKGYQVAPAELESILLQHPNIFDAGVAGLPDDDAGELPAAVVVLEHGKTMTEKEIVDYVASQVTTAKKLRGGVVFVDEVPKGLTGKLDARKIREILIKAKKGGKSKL
How it was run: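 Eight-point titrations of each chemical, 5 nM–87.5 uM final in 0.5% DMSO, were run in three biological replicates against recombinant luciferase for 30 min at 37C. Bioluminescence signal loss, read on reagent injection, gave the inhibition endpoint.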

[4] = system: chicken Androgen Receptor (AR), gene 422165; test: ATG_chAR_XSP1: Attagene TRANS-FACTORIAL Multi-Species (XSP1) HepG2 Assay for chicken Androgen Receptor (AR) (AID 2283768)
How it was run: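 Reporter mRNA read by RT-PCR with fluorescent labelling and capillary electrophoresis 24 h after chemical dosing of transiently transfected HepG2 cells. Chicken AR-Gal4 chimera, partially stimulated with 3 nM 6-alpha-fluorotestosterone; activity fitted upward relative to DMSO.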

[5] = system: zebrafish Androgen Receptor (AR), gene 100005148; test: ATG_zfAR_XSP1: Attagene TRANS-FACTORIAL Multi-Species (XSP1) HepG2 Assay for zebrafish Androgen Receptor (AR) (AID 2283771)
How it was run: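 Gain-of-signal versus DMSO was measured as reporter transcripts quantified by RT-PCR, fluorescent labelling and capillary electrophoresis after 24 h chemical exposure. The cells were HepG2 expressing a chimeric zebrafish AR-GAL4, co-stimulated with 3 nM 6-alpha-fluorotestosterone.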

[6] = system: frog Androgen Receptor (AR), gene 399456; test: ATG_frAR_XSP1: Attagene TRANS-FACTORIAL Multi-Species (XSP1) HepG2 Assay for frog Androgen Receptor (AR) (AID 2283770)
[7] = system: Thyroperoxidase (TPO), gene 445522; test: CCTE_Simmons_GUA_TPO: CCTE's Guaiacol Assay for Thyroperoxidase (TPO) Inhibition, Simmons Lab (AID 2283750)
How it was run: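 Porcine thyroid microsomes (25 ug) in 200mM potassium phosphate, preincubated 30 s at 37C with compound (8 concentrations, 5 nM–87.5 uM) and 35mM guaiacol; 1mM H2O2 starts reaction. Absorbance change at 450nm over first 80 s; loss of signal versus DMSO, three replicates.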

C[C@]12CCC(=O)C=C1CC[C@@H]1[C@@H]2CC[C@]2(C)C(=O)CC[C@@H]12
outcome [1]: inactive
AC50 [2]: 67.7 µM (active)
outcome [3]: inactive
AC50 [4]: 0.0535 µM (active)
outcome [4]: inactive
outcome [5]: inactive

ClC1=C(Cl)[C@]2(Cl)[C@@H]3[C@@H](Cl)[C@H]4O[C@H]4[C@@H]3C1(Cl)C2(Cl)Cl
outcome [2]: inactive

C[C@]12CCC(=O)C=C1CC[C@@H]1[C@@H]2CC[C@@]2(C)[C@H]1CC[C@]2(C)O
outcome [1]: inactive
outcome [2]: inactive
AC50 [4]: 0.000449 µM (active)
AC50 [6]: 0.0038 µM (active)
AC50 [5]: 0.000293 µM (active)

O=C(NC(=O)c1c(F)cccc1F)Nc1cc(Cl)c(OC(F)(F)C(F)F)c(Cl)c1
outcome [1]: inactive
outcome [2]: inactive
outcome [3]: inactive

CN(C)CCO
outcome [2]: inactive

Cc1cc(-c2ccc(N)c(C)c2)ccc1N
outcome [1]: inactive
outcome [2]: inactive

O=C(N[C@H]1CN2CCC1CC2)c1cc2ccoc2cn1
outcome [2]: inactive

CC(C)(O)C(=O)Nc1ccc([N+](=O)[O-])c(C(F)(F)F)c1
AC50 [2]: 20.3 µM (active)

COc1ccc(O)c(C(C)(C)C)c1
outcome [2]: inactive
outcome [3]: inactive

O=S(=O)(O)C(F)(F)C(F)(F)C(F)(F)C(F)(F)F
outcome [2]: inactive

CCOP(=S)(OCC)SCSC(C)(C)C
outcome [1]: inactive
outcome [2]: inactive

Sc1ccccc1
outcome [3]: inactive

Clc1ccc(Cl)cc1
outcome [2]: inactive

ClC(Cl)=C(c1ccc(Cl)cc1)c1ccc(Cl)cc1
outcome [2]: inactive
outcome [5]: inactive

O=C(O)C(F)(F)C(F)(F)C(F)(F)C(F)(F)C(F)(F)C(F)(F)C(F)(F)C(F)(F)F
outcome [2]: inactive
outcome [3]: inactive

O=C(O)C(F)(F)C(F)(F)C(F)(F)C(F)(F)C(F)(F)F
outcome [2]: inactive

O=C(O)C(F)(F)C(F)(F)C(F)(F)C(F)(F)C(F)(F)C(F)(F)C(F)(F)C(F)(F)C(F)(F)F
outcome [1]: inactive
outcome [2]: inactive
outcome [3]: inactive

CC(C)C(=O)OCC(C)(C)C(OC(=O)C(C)C)C(C)C (stereo unspecified)
AC50 [2]: 27.2 µM (active)

Oc1c(Cl)c(Cl)c(Cl)c(Cl)c1Cl
outcome [1]: inactive
AC50 [2]: 1.03 µM (active)
outcome [3]: inactive

CCC(C)(c1ccc(O)cc1)c1ccc(O)cc1
AC50 [2]: 49.3 µM (active)
AC50 [7]: 189 µM (active)
outcome [3]: inactive

Cc1ccc(O)c(C)c1
outcome [1]: inactive
outcome [2]: inactive
outcome [3]: inactive

CC(c1ccc(O)cc1)(c1ccc(O)cc1)c1ccc(O)cc1
outcome [2]: inactive
outcome [3]: inactive

CC(C)(c1ccccc1)c1ccc(O)cc1
AC50 [2]: 27 µM (active)
outcome [3]: inactive
outcome [5]: inactive

O=C(NC(=O)c1cc(F)c(F)cc1Cl)Nc1cc(F)ccc1N1CCC(C(=O)O)CC1
outcome [2]: inactive

Cc1ccccc1[N+](=O)[O-]
outcome [2]: inactive

c1ccc(-c2ccccc2)cc1
outcome [2]: inactive
outcome [3]: inactive

Cc1ccccc1O
outcome [2]: inactive

O=S(=O)(O)C(F)(F)C(F)(F)C(F)(F)C(F)(F)C(F)(F)C(F)(F)F
AC50 [2]: 36.6 µM (active)

Cc1cccc([N+](=O)[O-])c1
outcome [2]: inactive

CCCCCCCCCc1ccc(O)cc1
outcome [2]: inactive
outcome [3]: inactive

CCOC(=O)C(O)(c1ccc(Cl)cc1)c1ccc(Cl)cc1
outcome [2]: inactive

CCCN(CCC)N=O
outcome [2]: inactive
